Compound activity from PubChem BioAssay.
ClpP mod = qHTS Assay for Activators of ClpP; 340,000 compounds, 1.9% hits; Potency, µM (doses to about 57.5 µM), for inactives: top-dose activity change, negative = active; purified B. subtilis ClpP, FRET peptide cleavage, 20 min; AID 651965, 2013; active means well fitted falling curve with a large enough effect; inconclusive means small, poorly fitted or top-dose-only effect; inactive means no such curve, though single readings can be large or run the other way; further: the source files actives as falling curves though it sought activators and does not explain the sign; nearly all actives have a fitted effect of over 65% in size
Target sequence (P80244 whole entry, looked up): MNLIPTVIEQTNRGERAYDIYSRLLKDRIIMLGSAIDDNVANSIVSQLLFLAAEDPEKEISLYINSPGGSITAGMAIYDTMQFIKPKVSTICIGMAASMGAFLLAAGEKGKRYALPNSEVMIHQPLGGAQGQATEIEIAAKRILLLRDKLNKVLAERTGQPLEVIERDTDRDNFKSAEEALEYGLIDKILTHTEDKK
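FRET quenching reversal measured ClpP activation: 10 microg/mL B. subtilis ClpP at pH 8 with the FRET-FV decapeptide, read at 430 nm after 320 nm excitation. The 20-min minus 0-min signal was scaled between DMSO/no-enzyme wells and ADEP (5.8 microM final).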
aSyn rescue = inhibitors of alpha-synuclein toxicity in yeast. 370,000 compounds, 0.14% hits. AID 652106. Potency, µM (top dose mostly 46.1 µM), inactives show at the top dose growth rescue (activation), most hits filed as activators. Yeast expressing alpha-synuclein, growth rescue, BacTiter-Glo, 24 h; further: % of control where 0% means no effect; nearly all actives have a fitted effect of over 65% in size
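Galactose-induced alpha-syn yeast (OD600=0.02, raffinose-pregrown) + pinned cpd, 24 hr, 30 deg C; growth by BacTiter-Glo luminescence. Growth restoration scores as activation.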
Mm-Cpn inhibitor = inhibitors of Methanococcus maripaludis chaperonin TRiC (MmCpn) | purified Mm-Cpn ATPase, ADP Transcreener TR-FRET | Potency, µM (doses to about 76.9 µM), without a hit: top-dose activity, negative = inhibition, most hits filed as inhibitors | 330,000 compounds, 0.031% hits; further: on the % scale 0 is the no-effect control and ±100 the full control effect; nearly all actives have a fitted effect of over 80% in size
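Measured: ADP formation by purified Mm-CPN. Conditions: 25 nM protein, 10 uM ATP, Tris pH 7.4 with Mg2+, K+ and DTT, 37°C for 30 min. Detection: Transcreener HTRF after 30 min at room temperature.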
Abeta rescue = compounds reversing amyloid beta toxicity in yeast; yeast expressing A-beta42, growth rescue, OD600, 48 h; response scale: 0% DMSO, 100% iron-clioquinol control; Potency, µM (series often up to 46.1 µM), actives largely listed as activators; 410,000 compounds, 0.063% hits; further: nearly all actives have a fitted effect of over 55% in size
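Yeast growth medium received pinned compounds, then yeast cells expressing toxic A-beta were added; plates incubated at 30 C for 48 hr. Growth read as absorbance at 600 nm, normalized to DMSO and equimolar FeCl3 plus clioquinol controls.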
TDP43 rescue = TDP-43 toxicity inhibition in yeast; TDP-43 expressing yeast growth rescue, BacTiter-Glo, 24 h; AID 652104; Potency, µM (top dose mostly 46.1 µM), for inactives: at the highest dose growth rescue (activation), actives largely listed as activators; 410,000 compounds, 1.8% hits; further: % of control where 0% means no effect; nearly all actives have a fitted effect of over 50% in size
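Luminescence from BacTiter-Glo reports growth of TDP-43-expressing yeast after 24 hr at 30 deg C with compound. Cells were raffinose-pregrown to mid-log, then seeded in galactose medium at OD600=0.02.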
FUS suppressor = suppressors of FUS proteinopathy in yeast. S. cerevisiae FUS-expressing, growth rescue, OD600, 24 h. Potency, µM (highest dose often 76.6 µM), usual class: activators. 390,000 compounds, 0.24% hits;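 further: plate controls were DMSO vehicle for no effect and reference control for full effect; nearly all actives have a fitted effect of over 55% in size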
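Compound concentration series was pinned onto galactose-induced FUS-expressing yeast seeded at OD 0.005. Plates sat 24hr at 30C; absorbance at 600 nm gave growth. DMSO served as background control.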
* marks the source's active call; other numbers are inactive results; i = inactive; ? = inconclusive; . = not tested or not shown; ! = not active in a repeat; [ ] = dose if it differs, or a comment. A selection: hits, their analogues and other compounds. The true share with any hit is near 3.6%. Unless noted, the call rests on the fitted dose curve; in most records, active means well fitted curve in the direction sought with a large enough effect; inconclusive means small, poorly fitted or top-dose-only effect, or another doubt; inactive means no such curve, though single readings can be large; an effect the other way counts as inactive or inconclusive. Potency means the concentration at half of the fitted maximal effect.

SMILES	ClpP mod	aSyn rescue	Mm-Cpn inhibitor	Abeta rescue	TDP43 rescue	FUS suppressor
CN(C)c1ccc(/C=C/c2ccnc3ccc([N+](=O)[O-])cc23)cc1	1%	1%	.	.	.	.
CCOc1ccc(S(=O)(=O)c2cc3cccc(OCC)c3oc2=O)cc1	-2%	.	.	i	6%	i
COc1cccc(/C=C/c2nc(C#N)c(NC3CCCCC3)o2)c1	4%	.	.	i	14%	i
O=C(c1ccccc1)C(CCc1ccccn1)CCc1ccccn1	3.5µM*	-5%	.	i	4%	i
COc1ccccc1C1CC(c2cccs2)=NN1C(=O)CCC(=O)O (stereo not drawn)	.	6%	1%	i	-5%[1.82 µM]	i
Cc1cc(-c2nc3ccccc3s2)ccc1N	?	-17%	.	i	18µM*	.
Cn1nnc2c(NCc3ccco3)nccc21	16µM*	-12%	1%	i	16%	i
Cc1ccc(CCNC(=O)CCCn2c(=O)c3cccn3c3ccc(F)cc32)cc1	?	.	.	i	35µM*	i
O=C(Cc1c(O)c2ccccc2[nH]c1=O)NCc1cccc(F)c1	28µM*	1%	0%	i	-9%	i
CN1CCc2c(sc3nc(SCC(N)=O)n(-c4ccccc4)c(=O)c23)C1	28µM*	2%	-1%	i	5%	?
O=C(CCS(=O)(=O)c1nc(-c2cccs2)cc(C(F)(F)F)n1)Nc1ccc(Br)cc1	32µM*	.	.	i	?	i
CCCCN(CCCC)CCCNC(=O)c1cc(-c2ccc(Cl)s2)nc2ccccc12	35µM*	.	.	i	-1%	i
ClC(Br)=C(n1cnc2ccccc21)n1cnc2ccccc21	25µM*	11%	-3%	i	23%	.
Cc1ccc(C=C2C=C(c3ccccc3)OC2=O)cc1	-3%	10%	.	i	11%	i
N/C(=N\OC(=O)CCCOc1ccccc1)c1ccncc1	.	9%	1%	i	-3%	i
N#Cc1c(/N=C/c2ccc(-c3ccc(C(=O)O)c(Cl)c3)o2)sc2c1CCCC2	35µM*	9%	0%	i	18%	.
O=C(Nc1ccc(-c2nc3ccccc3[nH]2)cc1)c1ccc(N2C(=O)CCC2=O)cc1	22µM*	0%	-6%	i	-5%	i
C/C(=N\NC(=S)NCc1ccccc1)c1ccccc1F	.	-8%	-4%	11µM*	-11%	i
CC(=O)c1ccc(N2C(=O)N(Cc3ccc(F)cc3)c3ccccc3S2(=O)=O)cc1	-2%	.	.	i	27%	?
Cc1ccccc1NC(=O)c1c(NC(=O)Cc2ccccc2)sc2c1CCC2	4%	.	.	i	12%	i
CCOc1ccc(NC(=O)N(C(C)C)C2CCN(C(C)=O)CC2)cc1	1%	.	.	i	16%	i
CCOC(=O)c1ccc(N2CCN(c3ccc(F)cc3)CC2)c(NC(=O)Nc2ccc(CC)cc2)c1	-4%	.	.	i	-8%	i
CCCCN(Cc1cc2cc(OC)ccc2[nH]c1=O)C(=O)COc1ccccc1	-8%	0%	.	i	2%	i
Cc1c(C(=O)O)c(-c2ccccc2)nn1-c1ccccc1	16µM*	7%	2%	i	6%	i
O=C(Nc1ccc(Cl)cn1)C1C(c2ccccc2)C1(Cl)Cl (stereo not drawn)	.	-11%	3%	i	13µM*	i
SMILES	ClpP mod	aSyn rescue	Mm-Cpn inhibitor	Abeta rescue	TDP43 rescue	FUS suppressor
O=C(C[n+]1cc(-c2ccc(Cl)cc2)n2c1CCCCC2)c1ccccc1	1%	-5%	-2%	i	-27%	i
COC(=O)CNC(=O)[C@H](Cc1ccccc1)NC1(C(=O)NCCc2c[nH]c3ccccc23)CCCCC1	.	.	.	.	.	i
CCOC(=O)c1cc(-c2ccc(Cl)cc2)nc2c1c(C)nn2CCC#N	35µM*	11%	-2%	i	-11%	i
COc1ccc(-c2cc(C(=O)OC(C)C(=O)c3ccccc3)c3cccc(Cl)c3n2)cc1 (stereo not drawn)	-3%	.	.	i	4%	i
Fc1ccc(-c2nc3ccc(Br)cn3c2Cc2ccccc2)cc1	-11%	17%	.	i	35µM*	i
CC1(C)Cc2c(C#N)c(NCc3ccco3)nc(-c3ccco3)c2CO1	32µM*	-9%	-2%	i	-5%	i
COCCNC(=O)c1ccc2c(=O)n(CCOC)c(=O)[nH]c2c1	25µM*	-3%	-1%	i	-1%	i
CCOC(=O)[C@]12CCCC=C1N(Cc1ccc(OC)cc1)C(=O)[C@@H]2CC(=O)NCCC(C)C	.	.	.	.	.	i
COC(=O)[C@@]12C[C@@H](CC(=O)NCc3ccc(OC)c(OC)c3)C(=O)N(CCc3ccc(OC)c(OC)c3)C1=CCC(C)(C)C2	-7%	15%	.	i	-4%	?
COc1cccc(NC(=O)c2ccccc2Oc2ccccc2)c1	-1%	1%	1%	i	19%	?
Cc1c(C#N)c2ncn(Cc3ccccn3)c(=O)c2n1-c1ccccc1	28µM*	-3%	0%	i	8%	i
COc1ccc(-c2csc3ncnc(N4CCN(c5ccccc5O)CC4)c23)cc1	?	?	4%	i	18µM*	i
O=C(Nc1nnc(-c2ccccc2)o1)c1cc(Cl)sc1Cl	1%	3.2µM*	1%	?	-4%	i
CN=c1sc(C(=O)Nc2ccccc2)c(C)n1C	0%	4%	0%	i	-1%	i
CCC(C(=O)NCCc1cc(OC)ccc1OC)n1nc(C)c2sc3ccccc3c2c1=O (stereo not drawn)	-5%	.	.	i	7%	i
COc1nc(-c2ccc(C)cc2)ccc1-c1noc(-c2ccco2)n1	28µM*	-7%	-6%	i	13%	i
Cn1ccc2cc(-c3ccc4ncnc(NCc5ccc6c(c5)OCO6)c4c3)ccc21	.	.	-5%	.	.	.
Cc1nn(-c2ccccc2)c2c1N(CC(=O)N1CCN(c3cccc(Cl)c3)CC1)C(=O)CS2	-3%	.	.	i	0%	i
Cc1cccc(NC(=S)N/C(=N/S(=O)(=O)c2ccccc2)c2ccccc2)c1	2.2µM*!	-14%	-2%	i	18%	i
Cc1cccc(OCCN2CSC(=S)N(C)C2)c1	-2%	-8%	-2%	i	22%	i
COc1ccc(/C=C/C(=O)OCCNC(=O)c2ccncc2)cc1OC	-25%	4%	1%	?	13%	i
CCOC(=O)C1CCN(C(=O)COC(=O)c2nc3nc(C)cc(C)n3n2)CC1	-3%	-4%	-3%	i	19%	i
COc1ccc2nc(C)cc(SCC(=O)NNC(=O)COc3ccccc3)c2c1	-6%	-6%	-2%	i	3%	.
CCC(C)(C)n1nnnc1C(c1cc2cc3c(cc2[nH]c1=O)OCO3)N1CCCCC1 (stereo not drawn)	14µM*	1%	0%	i	-17%	.
CCCCC(CC)CNC(=O)c1[nH]c(C)c(C(C)=O)c1C (stereo not drawn)	-1%	-1%	0%	i	13µM*	i
